From PubChem BioAssay (Tox21)
Inconclusive results are not listed. A call without a number means that no potency is given here. Calls of active or inactive are those of the source. Calls follow the shape of the dose curve; as a rule, active = well fitted activation curve with a large enough effect in the repeat runs; inconclusive = weak or mixed curves; inactive = no such curve, though single readings can be large or run the other way.

What follows are compounds tested against Nuclear receptor subfamily 1 group I member 3 (Homo sapiens) (UniProt Q14994) (assay: qHTS assay to identify small molecule agonists of the constitutive androstane receptor (CAR) signaling pathway (AID 1224839; also: nearly all actives have a fitted effect of over 15% in size;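 as to activation: HepG2 cells stably carrying human CAR and a CYP2B6 luciferase reporter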)). Settings: HepG2 hCAR CYP2B6-luciferase, agonist mode, 24 h; series mostly up to 92.4 µM.
Chain of Nuclear receptor subfamily 1 group I member 3 (Homo sapiens) (Q14994 whole entry, looked up): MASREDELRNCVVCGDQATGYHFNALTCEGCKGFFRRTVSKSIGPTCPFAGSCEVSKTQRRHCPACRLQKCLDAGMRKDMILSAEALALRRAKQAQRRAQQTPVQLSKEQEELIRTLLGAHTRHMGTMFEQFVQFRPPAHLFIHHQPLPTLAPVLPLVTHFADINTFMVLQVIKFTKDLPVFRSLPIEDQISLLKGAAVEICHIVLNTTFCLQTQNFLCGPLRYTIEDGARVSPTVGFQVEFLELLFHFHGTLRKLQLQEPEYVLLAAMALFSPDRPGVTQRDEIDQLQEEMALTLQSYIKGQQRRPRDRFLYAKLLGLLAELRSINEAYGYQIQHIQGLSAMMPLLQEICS
From the text: National Center for Advancing Translational Sciences [NCATS] NIH Chemical Genomics Center [NCGC] U.S. Environmental Protection Agency [EPA] National Institutes of Environmental Health Sciences [NIEHS] National Toxicology Program [NTP] Assay overview: The constitutive androstane receptor (CAR) is a nuclear receptor which regulates multiple drug metabolizing enzymes (DMEs) and transporters. Activating CAR will generally increase the transcription and subsequent translation of CYP2B6 and CYP3A4. These two DMEs represent about 50% of the drug metabolizing potential in the body. […] Recently, there have also been studies performed indicating CARs role in energy metabolism and cancer therapy. Therefore, inducing CARs activity could have a potential effect on diabetes and cancer. Identifying environmental toxins and compounds which modulate CAR, through the use of the Tox21 10K compound collection, will be an important step in determining the toxicity and potential therapeutic effects these factors will have on the human body.
Assay Protocol Summary: A double-stable (hCAR and CYP2B6-2.2kb) transfected cell line, derived from human hepatoma (HepG2) cells, was utilized for the duration of the quantitative high-throughput screens. The HepG2-CYP2B6-hCAR cells suspended in DMEM culture medium supplemented with 10% FBS, 5 ug/mL blasticidin, 0.5 mg/mL geneticin, 100 U/mL penicillin and 100 ug/mL streptomycin were dispensed at 2500 cells/4 uL/well in 1536-well white solid bottom plates using a Multidrop Combi. After the assay plates were incubated at 37 C/5% CO2 for 4 hrs, 23 nL of compounds at 15 concentrations (from 5-48 columns) or positive control (from 1 to 4 columns) were transferred to the assay plates using a Pintool station. One uL of PK11195, was added using a Flying Reagent Dispenser to generate a final concentration of 0.75 uM PK11195 inside each well. After a 24 hr incubation period at 37 C/5% CO2, four uL of ONE-Glo reagent was added into the assay plates using a Flying Reagent Dispenser. After a 30 min incubation period at room temperature, the luminescence intensity in the assay plates was measured using a ViewLux plate reader.
Potency is read from the fitted curve at half-maximal effect.

| Compound | Potency |
| --- | --- |
| COc1cc(-c2nc(NC(=O)c3cc4cc(C)cc(C)c4n3CC(=O)O)sc2CCC2CCCCC2)c(OC)cc1Cl | inactive |
| Fc1ccc([C@@H]2CCNC[C@H]2COc2ccc3c(c2)OCO3)cc1 | inactive |
| CCCCCCCCCCCC(=O)NCCCN(C)C | inactive |
| Cc1c(C)c2c(c(C)c1O)CCC(C)(COc1ccc(CC3SC(=O)NC3=O)cc1)O2 (stereo not given) | inactive |
| O=C1Cc2cc(CCN3CCN(c4nsc5ccccc45)CC3)c(Cl)cc2N1 | inactive |
| COCCCC/C(=N\OCCN)c1ccc(C(F)(F)F)cc1 | inactive |
| CCOc1nc2cccc(C(=O)OC(C)OC(=O)OC3CCCCC3)c2n1Cc1ccc(-c2ccccc2-c2nn[nH]n2)cc1 (stereo not given) | inactive |
| CCCC(c1cc(C(C)(C)C)c(O)cc1C)c1cc(C(C)(C)C)c(O)cc1C | inactive |
| O=c1[nH]cnc2nc[nH]c12 | inactive |
| CN(C)[C@@H]1C(=O)C(C(N)=O)=C(O)[C@@]2(O)C(=O)C3=C(O)c4c(O)cccc4C[C@H]3C[C@@H]12 | inactive |
| O=C(c1ccc(O)cc1O)c1ccc(O)cc1O | inactive |
| CC(C)(C)C1CCC(CC2=C(O)c3ccccc3C(=O)C2=O)CC1 (stereo not given) | inactive |
| CCCCCCCC(=O)[O-].CCCCCCCC(=O)[O-].[Zn+2] | inactive |
| N=C1N=C(N)c2ccccc21 | inactive |
| Cc1oc(-c2ccccc2)nc1CCC(=O)c1ccc(CC2SC(=O)NC2=O)cc1 (stereo not given) | inactive |
| Nc1nc2ccccc2n1Cc1ccc(F)cc1 | 15 µM (active) |
| O=C(c1ccc(F)cc1)C1CCN(CCn2c(=O)[nH]c3ccccc3c2=O)CC1 | inactive |
| Cc1cccc2c1cc1ccc3cccc4ccc2c1c34 | 15.7 µM (active) |
| O=C1c2ccccc2Cc2ccccc21 | 21.8 µM (active) |
| Oc1ccc2c(c1)-c1ccccc1C2 | 54.5 µM (active) |

| Compound | Potency |
| --- | --- |
| CN(C)C(=O)C1(N2CCCCC2)CCN(CC[C@@]2(c3ccc(Cl)c(Cl)c3)CN(C(=O)c3ccccc3)CCO2)CC1 | inactive |
| CCCN(CCC)C(=O)C(CCC(=O)OCCCN1CCN(CCOC(=O)Cc2c(C)n(C(=O)c3ccc(Cl)cc3)c3ccc(OC)cc23)CC1)NC(=O)c1ccccc1 (stereo not given) | inactive |
| Cn1cc(C(=O)[C@@H]2CCc3nc[nH]c3C2)c2ccccc21 | inactive |
| CCCC(C)c1ccccc1O (stereo not given) | inactive |
| O=C(Oc1ccccc1)c1ccccc1C(=O)Oc1ccccc1 | inactive |
| CCC(C)Nc1ccc(NC(C)CC)cc1 (stereo not given) | inactive |
| CC1=C(/C=C/C(C)=C/C=C/C(C)=C/C=O)C(C)(C)CCC1 | 15.3 µM (active) |
| N/C(=N\N=C\c1ccc(Cl)cc1)N/N=C/c1ccc(Cl)cc1 | inactive |
| COc1ccc(-c2ccc3cc(C(=O)O)ccc3c2)cc1C12CC3CC(CC(C3)C1)C2 | inactive |
| NNc1nc(-c2ccc([N+](=O)[O-])cc2)cs1 | inactive |
| CCC1OCC(COc2ccc(Oc3ccccc3)cc2)O1 (stereo not given) | 21.7 µM (active) |
| NC(=O)NS(=O)(=O)c1ccc(N)cc1 | inactive |
| CC(C)n1nc(-c2cc3cc(O)ccc3[nH]2)c2c(N)ncnc21 | inactive |
| Cc1cc(=O)oc2cc(N(C)C)ccc12 | 61.1 µM (active) |
| C=CC(=O)OCC(CO)(COCC(COC(=O)C=C)(COC(=O)C=C)COC(=O)C=C)COC(=O)C=C | inactive |
| CCC1=C[C@@H]2CN(C1)Cc1c([nH]c3ccccc13)[C@@](C(=O)OC)(c1cc3c(cc1OC)N(C)[C@H]1[C@@](O)(C(=O)OC)[C@H](OC(C)=O)[C@]4(CC)C=CCN5CC[C@]31[C@@H]54)C2 | inactive |
| Cc1onc(-c2c(Cl)cccc2Cl)c1C(=O)N[C@@H]1C(=O)N2[C@@H]1SC(C)(C)[C@@H]2C(=O)O | inactive |
| CSc1ccc(C(=O)c2[nH]c(=O)[nH]c2C)cc1 | inactive |
| [Cl][Bi]([Cl])([c]1ccccc1)([c]1ccccc1)[c]1ccccc1 | inactive |
| Cc1cccc(CN2CCN(C(c3ccccc3)c3ccc(Cl)cc3)CC2)c1 (stereo not given) | inactive |
